From PubChem BioAssay come the findings set out here.

A short description of experiment [1]: compounds altering viability of human ES cells (AID 493140; call rule not given here;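 note: cells exposed to compounds for four days before counting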). The settings on record: human embryonic stem cell survival screen; stronger effect = higher value.
The nature of experiment [2]: P. berghei load reduction in hepatocytes – cell-based, HepG2, luciferase luminescence, HepG2 viability, primary screen (AID 624349; in the data active = parasite load remaining mostly below about 12%, no sharp cut-off; inactive = mostly above about 10%;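 note: 100% = mean of DMSO negative control wells on the same plate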). The conditions noted are these: P. berghei liver stage in HepG2, luciferase luminescence, concentration not given here; parasite load remaining: stronger effect = lower value; viability: measured here: HepG2 viability without parasites.
A short description of experiment [3]: Wnt pathway potentiators raising nuclear beta-catenin – imaging, WNT3A-conditioned medium, mouse C2C12, NPC library, primary screen (AID 1117326; in the data active = nuclear beta-catenin stimulation mostly above about 4.2%, no sharp cut-off; inactive = mostly below about 10%). The conditions noted are these: stronger effect = higher value.
The nature of experiment [4]: stimulators of insulin release from INS-1E, primary screen, cell-based, 5 mM glucose, NPC library (AID 1117329;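 active = compound raises insulin release from rat beta cells at 5 mM glucose, no numeric limit stated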). The conditions noted are these: rat INS-1E insulin secretion, at 10 µM, stronger effect = higher value.
The nature of experiment [5]: growth inhibition of GSK3B-pretreated HCT116 cells – cell-based, CellTiter-Glo, 0.2 to 20 µM (AID 1117336;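 active = compounds lowering colon cancer cell viability after pretreatment blocking the GSK3B kinase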). The settings on record: HCT116 viability after GSK3B inhibitor, at 20 µM, stronger effect = higher value.
Experiment [6] is described as follows: inhibition of endothelial tube formation, primary screen, imaging, VEGF stimulated, CD31 staining, tube area, NPC library (AID 1117340;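 active = compound that reduces growth-factor-driven endothelial tube area in a mixed cell culture, no cutoff stated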). The settings on record: VEGF-stimulated ADSC/ECFC co-culture, at 10 µM, stronger effect = higher value.
Experiment [7] can be described thus: GLP1 release stimulators, primary, NCI-H716, NPC library (AID 1117341;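 active = compound raises GLP1 secretion from the human gut endocrine cells, with no numeric limit stated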). The settings on record: NCI-H716 cells, at 10 µM, stronger effect = higher value.
Experiment [8] in a line: HCT116 colon cancer cell growth inhibition, primary screen, CellTiter-Glo luminescence, NPC library (AID 1117342;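 active = compounds that lower survival of HCT116 colon cancer cells in the luminescence readout, no numeric limit stated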). The settings on record: at 20 µM (top of the series). (Cellular ATP, detected with luciferase, serves as a proxy for viable cell number.)
The nature of experiment [9]: reduced SW480 viability measured with CellTiter-Glo, NPC library, primary (AID 1117343). The conditions noted are these: CellTiter-Glo luminescence; at 20 µM (top of the series) unless noted.
The nature of experiment [10]: NPC library primary testing for decreased DLD-1 cell viability via CellTiter-Glo (AID 1117346;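 active = compounds that lower survival of DLD-1 colon cancer cells in the luminescence readout, no cutoff given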). The settings on record: DLD-1 viability, CellTiter-Glo luminescence; at 20 µM (top of the series).
Experiment [11] can be described thus: MELAS cybrid and Rieske KO viability enhancers – cell-based, MELAS cybrids, Rieske KO mouse fibroblasts, CellTiter-Glo, primary screen (AID 1508586;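 active = mean z-score across replicates of 1.96 or higher in either the MELAS or the Rieske mutant cell line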;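 note: z relative to plate mean and SD of compound and empty wells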). The settings on record: low glucose.
The nature of experiment [12]: galactose survival enhancers in mitochondrial complex I cybrids – cell-based, galactose medium, ATP luminescence, primary screen (AID 1645843;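 active = z-score of at least 1.8 in each of two replicates, scored against plate mean and spread of sample wells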;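 note: positive z means more ATP and so rescue of galactose-driven cybrid death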). The settings on record: complex I mutant cybrid cells, 72 h, stronger effect = higher value.
Experiment [13] concerns the target NAD(+) hydrolase SARM1 (Homo sapiens) (UniProt Q6SZW1). Kind of experiment: blocking NAD cleavage by SARM1 SAM-TIR – cell lysate, NAD-Glo luminescence (AID 1508614;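 active = compound whose remaining NAD level is above about 45 nM, limit read from the data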;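 note: higher remaining NAD means stronger inhibition of SARM1 NADase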). The conditions noted are these: SAM-TIR HEK293T lysate NADase, at 1 µM, stronger effect = higher value.
The target of experiment [14] is ATP-dependent translocase ABCB1 (Homo sapiens) (UniProt P08183). Kind of experiment: P-glycoprotein substrate transport blockade – cell-based (AID 377; in the data active = fluorescence slope change above about 50%). The conditions noted are these: MDR1-expressing cells, fluorescent substrate accumulation slope; stronger effect = higher value; concentration not given here.
Chain of ATP-dependent translocase ABCB1 (Homo sapiens) (P08183 whole entry, looked up): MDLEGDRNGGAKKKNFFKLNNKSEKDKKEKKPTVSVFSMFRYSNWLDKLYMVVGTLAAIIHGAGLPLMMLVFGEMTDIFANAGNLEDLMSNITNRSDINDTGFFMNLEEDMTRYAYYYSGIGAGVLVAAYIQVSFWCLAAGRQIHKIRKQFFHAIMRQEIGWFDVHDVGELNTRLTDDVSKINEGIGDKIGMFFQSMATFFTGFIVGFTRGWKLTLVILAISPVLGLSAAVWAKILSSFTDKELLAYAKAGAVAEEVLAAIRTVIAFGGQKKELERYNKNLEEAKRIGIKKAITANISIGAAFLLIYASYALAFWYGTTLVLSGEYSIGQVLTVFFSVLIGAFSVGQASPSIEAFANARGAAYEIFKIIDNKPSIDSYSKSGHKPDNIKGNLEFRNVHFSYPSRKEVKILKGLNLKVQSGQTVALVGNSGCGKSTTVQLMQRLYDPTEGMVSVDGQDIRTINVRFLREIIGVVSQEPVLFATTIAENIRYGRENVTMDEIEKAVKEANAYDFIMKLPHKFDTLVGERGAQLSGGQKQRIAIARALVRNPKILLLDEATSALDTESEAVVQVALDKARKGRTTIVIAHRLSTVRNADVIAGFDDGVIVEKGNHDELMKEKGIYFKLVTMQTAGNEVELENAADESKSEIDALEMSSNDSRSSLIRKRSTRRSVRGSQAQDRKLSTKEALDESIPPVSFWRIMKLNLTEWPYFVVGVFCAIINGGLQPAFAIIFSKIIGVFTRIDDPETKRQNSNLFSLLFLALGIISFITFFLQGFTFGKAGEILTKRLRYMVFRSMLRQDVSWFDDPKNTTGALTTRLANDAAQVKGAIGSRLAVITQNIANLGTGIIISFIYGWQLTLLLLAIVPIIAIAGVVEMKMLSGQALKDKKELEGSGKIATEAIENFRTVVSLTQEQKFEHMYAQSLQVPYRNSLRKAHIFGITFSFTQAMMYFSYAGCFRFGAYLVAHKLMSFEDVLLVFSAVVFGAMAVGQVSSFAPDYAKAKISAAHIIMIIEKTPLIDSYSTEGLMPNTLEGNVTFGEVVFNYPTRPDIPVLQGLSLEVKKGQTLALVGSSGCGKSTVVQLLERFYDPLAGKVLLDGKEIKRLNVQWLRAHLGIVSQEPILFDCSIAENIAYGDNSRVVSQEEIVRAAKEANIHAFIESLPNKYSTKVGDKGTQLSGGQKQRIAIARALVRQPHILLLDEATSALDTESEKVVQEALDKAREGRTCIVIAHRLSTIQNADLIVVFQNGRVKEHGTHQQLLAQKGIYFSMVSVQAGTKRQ
Setting [15] is: MELAS cybrid survival, CellTiter-Glo 48 h, stronger effect = higher value.
The mark [16] stands for this setting: Rieske KO mouse fibroblast survival, CellTiter-Glo 72 h.

Molecules are shown by their SMILES. Several values for one entry are separate records, joined by “and”; a condition that tells them apart may be missing. Equal values may be shown once. Results filed as inconclusive are left out. Activity calls are given as the source filed them.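 Rule for the calls, unless noted: active = compounds that lower viability of the colon cancer cells in the luminescence readout, with no numeric limit stated; inactive = the rest.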

Chain of NAD(+) hydrolase SARM1 (Homo sapiens) (Q6SZW1 whole entry, looked up): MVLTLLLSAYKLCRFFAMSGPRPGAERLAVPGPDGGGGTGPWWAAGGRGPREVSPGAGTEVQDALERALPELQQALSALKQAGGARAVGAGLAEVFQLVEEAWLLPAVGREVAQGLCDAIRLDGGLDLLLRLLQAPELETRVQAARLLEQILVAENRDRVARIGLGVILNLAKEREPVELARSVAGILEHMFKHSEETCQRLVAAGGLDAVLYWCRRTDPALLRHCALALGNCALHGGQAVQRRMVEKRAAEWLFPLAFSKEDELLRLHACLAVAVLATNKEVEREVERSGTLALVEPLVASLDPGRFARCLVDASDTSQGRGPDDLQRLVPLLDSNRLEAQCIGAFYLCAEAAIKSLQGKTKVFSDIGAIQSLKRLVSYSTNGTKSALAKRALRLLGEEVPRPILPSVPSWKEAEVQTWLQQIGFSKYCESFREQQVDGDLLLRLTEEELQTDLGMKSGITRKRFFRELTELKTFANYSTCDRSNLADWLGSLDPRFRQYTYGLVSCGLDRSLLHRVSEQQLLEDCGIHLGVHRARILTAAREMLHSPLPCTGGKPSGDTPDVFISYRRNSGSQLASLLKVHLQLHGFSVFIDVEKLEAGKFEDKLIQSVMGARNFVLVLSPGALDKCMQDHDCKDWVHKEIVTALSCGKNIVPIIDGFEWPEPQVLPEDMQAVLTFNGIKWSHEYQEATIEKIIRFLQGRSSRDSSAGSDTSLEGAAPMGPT

Take `O=C1NCN(c2ccccc2)C12CCN(CCCC(c1ccc(F)cc1)c1ccc(F)cc1)CC2`: the survival in experiment [1] is 0.417 (inactive). Also, the parasite load remaining in experiment [2] is 45.3% (inactive) and 31.6% (inactive). Also, the viability (usually the share of living cells, or the viability signal relative to a control) in [2] was 89.8% and 100%. Further, the nuclear beta-catenin stimulation was 31.6% (inactive) in experiment [3] (at 10 µM) and 2.1% in [3] (stimulation, at 2 µM). For the same compound, in [4], the insulin secretion stimulation is 2.5% (inactive). In experiment [5], the viability decrease was 99.7% (active). The tube area decrease in experiment [6] is 109% (active). Besides, in [7], the GLP1 secretion stimulation is -0.5% (inactive). Further, in experiment [8], the inhibition of viability was 99.6% (active). Moreover, the viability decrease (inhibition) in experiment [9] is 103% (active); in experiment [10], 102% (active). Further, the z-score was -1.7 (inactive) and 0.321 (inactive) in experiment [11] (setting [15]); 0.391 and -0.284 in experiment [11] (setting [16]); -0.995 (inactive) and -1.48 (inactive) in experiment [12].
As to `O=C(O)CCCCC(=O)O`, the nuclear beta-catenin stimulation in experiment [3] (at 10 µM) is 0.3% (inactive); in experiment [3] (stimulation, at 2 µM), -0.9%. Besides, the insulin secretion stimulation in [4] is -0.6% (inactive). Moreover, the viability decrease in experiment [5] is -6.5% (inactive). Also, the tube area decrease in [6] was -7.7% (inactive). Further, in experiment [7], the GLP1 secretion stimulation is 1.4% (inactive). For the same compound, in experiment [8], the inhibition of viability was -4.8% (inactive). In addition, the results for the viability decrease (inhibition) in [9] and in experiment [10] were 25% (inactive) and 11.8% (inactive), respectively. In experiment [13], the remaining NAD is 10 nM (inactive).
For the compound `Cc1nc2ccccc2n1Cc1ccc(Cl)cc1`, the nuclear beta-catenin stimulation was 1.3% (inactive) in experiment [3] (at 10 µM) and 1.1% in [3] (stimulation, at 2 µM). Besides, the insulin secretion stimulation in experiment [4] is -3.2% (inactive). In experiment [5], the viability decrease is 52.8% (active). In addition, the tube area decrease in [6] is 62% (active). In addition, in experiment [7], the GLP1 secretion stimulation was -1.7% (inactive). Besides, the inhibition of viability in [8] is 45.2% (inactive). Moreover, the figures for the viability decrease (inhibition) in experiment [9] and in experiment [10] were 74% (active) and 40.1% (inactive), respectively. In addition, in [13], the remaining NAD is 10 nM (inactive).
With `CCCCC(O)c1ccccc1` (centres undefined), the nuclear beta-catenin stimulation in experiment [3] (at 10 µM) was -0.9% (inactive); in experiment [3] (stimulation, at 2 µM), -0.8%. Besides, the insulin secretion stimulation in experiment [4] was -0.1% (inactive). In addition, the viability decrease in experiment [5] is -9.5% (inactive). In addition, the tube area decrease in experiment [6] is -9.9% (inactive). In addition, the GLP1 secretion stimulation in experiment [7] is -3.9% (inactive). Moreover, in experiment [8], the inhibition of viability is 5.3% (inactive). Further, the viability decrease (inhibition) is -5.1% (inactive) in experiment [9] and -6% (inactive) in experiment [10]. The figures for the z-score in experiment [11] (setting [15]) and in experiment [11] (setting [16]) were 0.247 (inactive) and 0.0374, respectively. For the same compound, the remaining NAD in [13] is 10 nM (inactive).
In the case of `CCOc1ccccc1OCC1CNCCO1` (centres undefined), in [14], the fluorescence slope change was 51.5% (active). For the same compound, the nuclear beta-catenin stimulation is 0.4% (inactive) in [3] (at 10 µM) and -0.3% in [3] (stimulation, at 2 µM). Further, the insulin secretion stimulation in experiment [4] was 1.75% (inactive). Besides, the viability decrease in experiment [5] is 1.7% (inactive). For the same compound, the tube area decrease in experiment [6] is -7% (inactive). Also, the GLP1 secretion stimulation in [7] was -0.1% (inactive). Besides, in [8], the inhibition of viability is 32.4% (inactive). For the same compound, the viability decrease (inhibition) in [9] is -7.1% (inactive); in [10] it was -5.4% (inactive). Besides, the z-score was 0.538 (inactive) in experiment [11] (setting [15]) and -0.146 in [11] (setting [16]).
Consider `C#C[C@]1(O)CC[C@H]2[C@@H]3CCc4cc(OC5CCCC5)ccc4[C@H]3CC[C@@]21C`, for which the nuclear beta-catenin stimulation in experiment [3] (at 10 µM) was 54.3% (active); in experiment [3] (stimulation, at 2 µM), 0.5%. For the same compound, in experiment [4], the insulin secretion stimulation was 0.3% (inactive). Also, the viability decrease in [5] is 102% (active). Also, the tube area decrease in experiment [6] is 46.9% (active). Further, in experiment [7], the GLP1 secretion stimulation was 32.5% (active). In addition, the inhibition of viability in experiment [8] was 101% (active). The viability decrease (inhibition) is 145% (active) in experiment [9] and 105% (active) in experiment [10]. In addition, the remaining NAD in experiment [13] was 10 nM (inactive).
